Source: PubChem (several laboratories)
APOBEC3A inh: APOBEC3A ssDNA deaminase inhibitors, primary screen, selectivity assay for APOBEC3G inhibitor project, biochemical, FAM/TAMRA oligo cleavage fluorescence; DNA dC->dU-editing enzyme APOBEC-3A (Homo sapiens), P31941; recombinant A3A, FAM/TAMRA ssDNA deamination fluorescence; inhibition, % at 20 µM; hit rate 0.41% among 330,000; AID 493011, 2011;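 active means at least 40% inhibition at 20 µM here, with at most 30% in a related deaminase screen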
Target sequence (P31941 whole entry, looked up): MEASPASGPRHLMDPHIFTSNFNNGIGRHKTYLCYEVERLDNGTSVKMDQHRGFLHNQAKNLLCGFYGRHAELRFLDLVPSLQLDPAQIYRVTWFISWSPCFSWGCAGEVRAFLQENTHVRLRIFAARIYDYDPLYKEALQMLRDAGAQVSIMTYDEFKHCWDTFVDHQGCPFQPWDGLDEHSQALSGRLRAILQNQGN
CendR NRP1 mod: modulators of CendR peptide binding to NRP-1, primary screen, biochemical, fluorescence polarization, uHTS | Neuropilin-1 (Homo sapiens), O14786 | FAM-RPARPAR peptide binding to NRP-1 | inhibition, % at 25 µM | hit rate 0.85% among 360,000;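 active means inhibition or corrected inhibition above about 18%, plus a signal ratio from 0.5 to 1.5, limit read from the data, passing the limit was not always enough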
CR mimetic SO: reduction of superoxide in aged yeast, primary screen, HTS | hit rate 0.18% among 330,000 | superoxide response (% of plate mean), % at 10 µM | S. cerevisiae aged cells, superoxide DHE fluorescence; hits give low values;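 active means superoxide response under a set limit, about three screen SD below normal, cut at about 65% in these data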;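 further: yeast aged for seven days with compound at 30 °C before DHE staining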
ALR H2O2 inh: inhibitors of human ALR sulfhydryl oxidase, primary screen, biochemical, H2O2 detection, HRP-luminol luminescence, single point. FAD-linked sulfhydryl oxidase ALR (Homo sapiens), P55789. inhibition, % (concentration not given with the values). hit rate 3.8% among 290,000. purified ALR, DTT oxidation. AID 485317, 2010;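 active means mean replicate inhibition above about 79%, with every replicate also reaching it, limit read from the data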
Target sequence (P55789 whole entry, looked up): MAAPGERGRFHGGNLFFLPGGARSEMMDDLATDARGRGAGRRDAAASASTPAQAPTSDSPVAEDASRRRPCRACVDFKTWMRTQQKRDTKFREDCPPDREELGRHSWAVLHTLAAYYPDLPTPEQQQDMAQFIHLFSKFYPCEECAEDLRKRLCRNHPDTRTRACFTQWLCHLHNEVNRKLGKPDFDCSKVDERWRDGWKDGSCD
A3G deaminase: APOBEC3G DNA deaminase inhibitors, primary screen, biochemical, fluorescence, single-stranded DNA substrate, uHTS; DNA dC->dU-editing enzyme APOBEC-3G (Homo sapiens), Q9HC16; recombinant A3G, ssDNA deamination FAM/TAMRA fluorescence; inhibition, % at 20 µM; hit rate 0.28% among 330,000; AID 493012, 2011;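 active means inhibition of at least 40% at 20 µM, with no more than 30% in the related APOBEC3A deaminase screen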
PfM18AAP inh: PfM18AAP inhibitors, malaria aminopeptidase, primary screen, biochemical, QFRET, recombinant enzyme. M18 aspartyl aminopeptidase (Plasmodium falciparum 3D7). H-Glu-NHMec fluorogenic cleavage. inhibition, % at 7.35 µM. hit rate 1.2% among 290,000. AID 1822, 2009;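 active means inhibition above the campaign mean inhibition over all tested compounds plus 3 SD, cut at about 28% in these data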
A number is an active result. In the library only some 5.2% were active in any assay of this set; here they are far more common.

COc1ccc(CN2C[C@@H](CO)O[C@@H](n3cnc4c(N5CCCC5)ncnc43)C2)cc1 was read as CendR NRP1 mod inactive.
Cc1cc(C(=O)N2CCCC(Nc3ccccc3)C2)c2ccc(F)cc2n1 (stereo not drawn) was read as APOBEC3A inh inactive, CendR NRP1 mod inactive, CR mimetic SO inactive, ALR H2O2 inh 99, A3G deaminase inactive and PfM18AAP inh inactive.
Screening CC1CCC(NC(=O)C2CCN(c3nc4ccccc4s3)CC2)CC1 (stereo not drawn) returned APOBEC3A inh inactive, CendR NRP1 mod inactive, CR mimetic SO inactive, ALR H2O2 inh inactive, A3G deaminase inactive and PfM18AAP inh inactive.
Cc1cc(Nc2ccccc2)nc(N2CCOCC2)n1 was read as APOBEC3A inh inactive, CendR NRP1 mod inactive, CR mimetic SO inactive, ALR H2O2 inh inactive, A3G deaminase inactive and PfM18AAP inh inactive.
`COc1cc(CNCc2ccccn2)ccc1OCC(=O)NC1CCCCC1` gave APOBEC3A inh inactive, CendR NRP1 mod inactive, CR mimetic SO inactive, A3G deaminase inactive and PfM18AAP inh inactive.
Screening O=C(c1ccc(Cl)cc1Cl)N1CCN(c2ccc(N3CCOCC3)nn2)CC1 returned APOBEC3A inh inactive, CendR NRP1 mod inactive, CR mimetic SO inactive, ALR H2O2 inh inactive and A3G deaminase inactive.
Screening Cn1cnnc1SCC(=O)NNC(=O)c1ccc([N+](=O)[O-])cc1 returned APOBEC3A inh inactive, CendR NRP1 mod inactive, CR mimetic SO inactive, ALR H2O2 inh inactive and A3G deaminase inactive.
Screening Cc1c(Cl)cccc1NC(=S)N1CCCN(Cc2ccc(F)cc2)C1 returned APOBEC3A inh inactive, CendR NRP1 mod inactive, CR mimetic SO inactive, ALR H2O2 inh inactive, A3G deaminase inactive and PfM18AAP inh inactive.
For CCN(CC)c1ccc2ccc(=O)oc2c1 the results were APOBEC3A inh inactive, CendR NRP1 mod inactive, CR mimetic SO inactive, ALR H2O2 inh 98, A3G deaminase inactive and PfM18AAP inh inactive.
For C/C(CC(=O)c1ccccc1)=N\NC(=O)CC#N the results were APOBEC3A inh inactive, CendR NRP1 mod inactive, CR mimetic SO inactive, ALR H2O2 inh inactive, A3G deaminase inactive and PfM18AAP inh inactive.
`CCN1C[C@@H]2[C@@H]3C(=O)N(Cc4ccccc4)C(=O)[C@@H]3[C@](CC)(C1=O)N2C(=O)c1ccc(C(F)(F)F)cc1` gave APOBEC3A inh inactive, CendR NRP1 mod 30, CR mimetic SO inactive, ALR H2O2 inh inactive and A3G deaminase inactive.
For Cc1ccc(/C=N/NC(=O)c2ccco2)cc1 the results were APOBEC3A inh inactive, CendR NRP1 mod inactive, CR mimetic SO inactive, ALR H2O2 inh inactive, A3G deaminase inactive and PfM18AAP inh inactive.
`CCCOc1cc(C)c(S(=O)(=O)N2CCOCC2)cc1C` gave APOBEC3A inh inactive, CR mimetic SO inactive, ALR H2O2 inh inactive, A3G deaminase inactive and PfM18AAP inh inactive.
Screening COc1cc(O)cc2occ(-c3ccc(O)cc3)c(=O)c12 returned APOBEC3A inh inactive, CendR NRP1 mod inactive, CR mimetic SO inactive, ALR H2O2 inh 98.0, A3G deaminase inactive and PfM18AAP inh inactive.
CCCCn1c(NCc2ccccc2O)nc2ccccc21 was read as APOBEC3A inh inactive, CendR NRP1 mod inactive, CR mimetic SO inactive, ALR H2O2 inh 97.6, A3G deaminase inactive and PfM18AAP inh inactive.
Screening O=C(CSCc1ccccc1Br)NNC(=S)NCc1ccco1 returned APOBEC3A inh inactive, CendR NRP1 mod 21.1, CR mimetic SO inactive, ALR H2O2 inh inactive, A3G deaminase inactive and PfM18AAP inh 29.1.
Screening CCN(CC)CCn1c(SCC(=O)NCc2ccccc2)nc2c(sc3ccccc32)c1=O returned APOBEC3A inh inactive, CendR NRP1 mod inactive, CR mimetic SO inactive, ALR H2O2 inh 97, A3G deaminase inactive and PfM18AAP inh inactive.
`COC(=O)c1ccccc1NC(=O)CSc1nc(C)cc(C)n1` gave APOBEC3A inh inactive, CendR NRP1 mod 45, CR mimetic SO inactive, ALR H2O2 inh inactive, A3G deaminase inactive and PfM18AAP inh inactive.
COc1ccc(C(=O)NCC23C=CC(O2)C2C(=O)N(Cc4ccccc4)C(=O)C23)cc1 (stereo not drawn) was read as APOBEC3A inh inactive, CendR NRP1 mod inactive, CR mimetic SO inactive, ALR H2O2 inh inactive, A3G deaminase inactive and PfM18AAP inh inactive.
`CCCC(c1nnnn1C(C)(C)CC)N1CCN(C(=O)c2ccco2)CC1` (stereo not drawn) gave APOBEC3A inh inactive, CendR NRP1 mod inactive, CR mimetic SO inactive, A3G deaminase inactive and PfM18AAP inh inactive.
C[C@]12CC[C@@H]3c4ccc(O)cc4CC[C@H]3[C@@H]1C[C@@H](O)[C@@H]2O was read as APOBEC3A inh inactive, CendR NRP1 mod inactive, CR mimetic SO inactive, ALR H2O2 inh inactive, A3G deaminase inactive and PfM18AAP inh inactive.
Screening O=C(c1ccco1)N1CCN(C(=O)c2cnn(-c3ccc(Cl)cc3)c2C2CCNCC2)CC1 returned APOBEC3A inh inactive, CendR NRP1 mod inactive, CR mimetic SO inactive, ALR H2O2 inh inactive, A3G deaminase inactive and PfM18AAP inh inactive.
Nn1cc(-c2ccccc2)nc1SCC(=O)Nc1cccc(S(N)(=O)=O)c1 was read as APOBEC3A inh inactive, CendR NRP1 mod inactive, CR mimetic SO inactive, ALR H2O2 inh 99, A3G deaminase inactive and PfM18AAP inh inactive.
Cc1nc2ccc(Br)cn2c1NC(C)(C)C was read as APOBEC3A inh inactive, CendR NRP1 mod inactive, CR mimetic SO inactive, ALR H2O2 inh 95.0, A3G deaminase inactive and PfM18AAP inh inactive.
Cc1ccsc1-c1nc(CSCC(=O)N2CCN(c3ccccc3)CC2)c(C)o1 was read as APOBEC3A inh inactive, CendR NRP1 mod inactive, CR mimetic SO inactive, ALR H2O2 inh 89.2, A3G deaminase inactive and PfM18AAP inh inactive.
Screening COc1ccc(N2CCN(C(=O)CCc3ccc(S(=O)(=O)NC(C)(C)C)cc3)CC2)cc1 returned APOBEC3A inh inactive, CendR NRP1 mod inactive, CR mimetic SO inactive, ALR H2O2 inh inactive, A3G deaminase inactive and PfM18AAP inh inactive.
O=C1CSC(c2ccccn2)N1c1cccc(Cl)c1 (stereo not drawn) was read as APOBEC3A inh inactive, CendR NRP1 mod inactive, CR mimetic SO inactive, ALR H2O2 inh 99, A3G deaminase inactive and PfM18AAP inh inactive.
`CCOC(=O)c1[nH]c(C)c(C(=O)N2CCN(c3ccc(F)cc3)CC2)c1C` gave APOBEC3A inh inactive, CendR NRP1 mod inactive, CR mimetic SO inactive, ALR H2O2 inh 90, A3G deaminase inactive and PfM18AAP inh inactive.
For C[C@H]1CCC[C@]2(O[C@H](CCO)C[C@H](O)[C@H]2O)O1 the results were APOBEC3A inh inactive, CendR NRP1 mod 29.2, CR mimetic SO inactive, ALR H2O2 inh inactive and A3G deaminase inactive.
Screening CC(C)c1ccc(Nc2nc(Cl)nc(NCCO)n2)cc1 returned APOBEC3A inh inactive, CendR NRP1 mod inactive, CR mimetic SO inactive, ALR H2O2 inh 97, A3G deaminase inactive and PfM18AAP inh inactive.
